The values below come from PubChem BioAssay (Tox21).

Inconclusive results are not listed. Where a call stands in place of a potency, no number is given. A structure can be active in one record and inactive in another. The source made the active and inactive calls. Calls follow the shape of the dose curve; as a rule, active = well fitted inhibition curve with a large enough effect in the repeat runs; inconclusive = weak or mixed curves; inactive = no such curve, though single readings can be large or run the other way.
Potency is read from the fitted curve at half-maximal effect.

In the assay the target is Aromatase (Homo sapiens) (UniProt P11511). Put plainly: qHTS assay to identify aromatase inhibitors (AID 743083). Also: nearly all actives have a fitted effect of over 55% in size. The following applies: MCF-7 aro ERE, testosterone-driven ERE luciferase, 24 h; series mostly up to 70.3 µM. (In qHTS, concentration-response curves come from the screen itself.)
Sequence of Aromatase (Homo sapiens) (P11511 whole entry, looked up): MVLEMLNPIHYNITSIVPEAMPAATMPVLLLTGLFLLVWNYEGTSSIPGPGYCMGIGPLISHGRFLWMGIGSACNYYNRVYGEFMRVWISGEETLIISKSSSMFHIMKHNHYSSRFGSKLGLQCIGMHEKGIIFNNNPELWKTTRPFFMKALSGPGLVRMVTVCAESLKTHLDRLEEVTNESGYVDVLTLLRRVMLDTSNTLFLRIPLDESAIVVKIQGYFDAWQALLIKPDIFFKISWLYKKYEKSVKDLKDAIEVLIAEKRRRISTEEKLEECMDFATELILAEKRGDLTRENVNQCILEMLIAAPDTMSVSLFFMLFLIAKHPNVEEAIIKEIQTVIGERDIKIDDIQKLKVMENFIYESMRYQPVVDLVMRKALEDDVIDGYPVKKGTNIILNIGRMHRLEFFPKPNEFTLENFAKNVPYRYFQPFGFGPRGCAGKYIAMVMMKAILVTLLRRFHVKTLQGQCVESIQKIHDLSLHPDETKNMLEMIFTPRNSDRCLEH
As to `Cn1c([N+](=O)[O-])cnc1COC(N)=O`, the Potency entry is “inactive”.

Consider `CC(C)Cc1ccccc1`, for which the Potency result was “inactive”.

As for `O=[N+]([O-])C(CO)(CO)CO`, the Potency result was “inactive”.

As for `O=S(=O)(O)CCS`, the Potency result was “inactive”.

Take `OC[C@@H](O)[C@@H](O)[C@H](O)[C@@H](O)CO`: the Potency result was “inactive”.

`CC1Cc2ccccc2N1NC(=O)c1ccc(Cl)c(S(N)(=O)=O)c1` (configuration not stated): the Potency result is “inactive”.

Consider `COC(=O)c1ccccc1O`, for which the Potency entry is “inactive”.

As to `COC(=O)c1ccc(C(=O)OC)cc1`, the Potency result is “inactive”.

Take `c1ccc2ccccc2c1`: the Potency result is “inactive”.

Take `CC(C)(CO)COC(=O)C(C)(C)CO`: the Potency entry is “inactive”.

For the compound `O=[N+]([O-])c1cccc(Cl)c1`, the Potency result is “inactive”.

Take `CC1COc2ccccc2N1C(=O)C(Cl)Cl` (configuration not stated): the Potency was 61 µM (active) and inactive.

As for `CCCCCCCCC`, the Potency result was “inactive”.

`Cc1cc(=O)[nH]c(C(C)C)n1`: the Potency entry was “inactive”.

For the compound `Nc1c(S(=O)(=O)O)cc(Br)c2c1C(=O)c1ccccc1C2=O`, the Potency result was “inactive”.

On to `Nc1cc(-c2ccncc2)c[nH]c1=O`, for which the Potency result is “inactive”.

For the compound `CCCCOCCO`, the Potency result was “inactive”.

In the case of `CC(=O)Nc1ccc(C(=O)O)cc1`, the Potency result is “inactive”.

For the compound `COCC(=O)O`, the Potency result was “inactive”.

In the case of `C=CC(=O)OCCCCCCCC(C)C`, the Potency entry was “inactive”.

For the compound `CCCCCCCCCCCCOCC1CO1` (configuration not stated), the Potency entry was “inactive”.

As to `CCC(C)C=O` (configuration not stated), the Potency entry is “inactive”.

Take `O=S(=O)(O)c1cc(S(=O)(=O)O)c2c(N=Nc3ccccc3)c(O)ccc2c1`: the Potency entry is “inactive”.

As for `CC1(C)CC(N=C=O)CC(C)(CN=C=O)C1` (configuration not stated), the Potency entry was “inactive”.

Regarding `Clc1cc(Cl)c(Cl)cc1Cl`, the Potency entry is “inactive”.

Take `O=C(Cl)c1c(Cl)c(Cl)c(C(=O)Cl)c(Cl)c1Cl`: the Potency entry was “inactive”.

On to `CS(=O)(=O)c1ccc([C@@H](O)[C@@H](CO)NC(=O)C(Cl)Cl)cc1`, for which the Potency entry was “inactive”.
